In all, about 320,000 compounds went through this assay and about 2,100 (0.66%) were called active. Roughly 53% stayed inconclusive and do not appear here. Calls follow the shape of the dose curve; as a rule, active = well fitted inhibition curve with a large enough effect in the signal ratio, with a control signal flat (not every such curve was filed as active); inconclusive = small, poorly fitted or top-dose-only effect, or effect the other way, or a change in a side signal; inactive = flat fitted curve, though single readings scatter; the % refers to the signal ratio. This excerpt belongs to a sample that is enriched for actives.
experiment: qHTS Assay for Lipid Storage Modulators in Drosophila S3 Cells; settings: BODIPY lipid droplet fluorescence, 18-24 h, cells fed with added oleic acid; cell number change: measured here: cell count max response; series mostly up to 46.1 µM;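 as to cell number change: cells counted by Cell Tracker Red CMTPX staining in the red channel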; as to lipid storage change, negative = inhibition: % is scaled to controls: 0 for no effect and ±100 for the full control effect
How it was run: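 Drosophila S3 cells loaded with oleic acid (400 uM, as added) and compounds at several concentrations; lipid droplets imaged by 488-nm laser-scanning cytometry, 500–530 nm intensity and object ratio to cell channel. Percent activity normalized to 20 uM Triacsin C.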
Potency is read from the fitted curve at half-maximal effect.

Row | Structure (SMILES) | Potency | cell number change [%] | lipid storage change, negative = inhibition
1 | CCOC(=O)c1ccc(-c2csc(NC(=O)CN3CCC(C)CC3)n2)cc1 | 2.91 µM (active) | 3.78 | 
2 | COc1ccc(-n2nc(C(=O)NCC(=O)NCCCN3CCOCC3)c3ccccc3c2=O)cc1 | inactive | -8.11 | 
3 | COc1ccc(S(=O)(=O)Oc2cccc(C(=S)N3CCOCC3)c2)cc1 | inactive | -15.5 | 
4 | Cc1nc2c(-c3ccccc3)cnn2c(N2CCOCC2)c1C | 2.91 µM (active) | -16.7 | 
5 | CCn1c(=O)c(C(=O)Nc2ccccc2C)c(O)c2ccccc21 | inactive | 4.59 | 
6 | O=C1c2cccc3cccc(c23)C(=O)N1c1cccnc1 | inactive | -10.8 | 
7 | O=C(NCC1CCCO1)C1CCN(C2CCN(C(=O)Cc3ccsc3)CC2)CC1 (stereo unspecified) | inactive | -8.37 | 
8 | CCc1ccc(NC(=S)N2CCC(NC(=O)c3ccccc3OC)CC2)cc1 | inactive | 12.5 | 
9 | CS(=O)(=O)c1ccc(N2CCOCC2)c(S(C)(=O)=O)c1 | inactive | 4.86 | 
10 | COc1cccc(/C=C2/C(=O)NN(c3ccc(F)cc3)C2=O)c1 | inactive | 8.15 | 
11 | CCN(c1ccc(NC(=O)COC(=O)c2ccc(C)c(S(=O)(=O)N3CCOCC3)c2)cc1)C(C)C | 23.1 µM (active) | -6.95 | 
12 | Cc1c(C(=O)N(C)Cc2ccccc2)oc2ccc(S(=O)(=O)N3CCCC3)cc12 | inactive | -25.2 | 
13 | CCOc1ccc(CCNC(=O)C2CCN(c3nn4c(=O)cc(C)nc4s3)CC2)cc1OCC | 5.8 µM (active) | 3.17 | 
14 | COc1ccc(OCc2cc(C(=O)N(C)C(C)c3ccon3)no2)c(Cl)c1 (stereo unspecified) | inactive | -9.97 | 
15 | Cc1ccc(/C=C/S(=O)(=O)NCCC(=O)NCc2ccc(F)cc2)cc1 | 13 µM (active) | -6.87 | 
16 | Cc1ccc(C)c(/C=C2\CCn3c2nc2cc(C(=O)O)ccc2c3=O)c1 | inactive | 6.53 | 
17 | CCCCN(C(=O)C1CC(=O)N(Cc2ccc(C)cc2)C1)c1c(N)n(CCCC)c(=O)[nH]c1=O (stereo unspecified) | inactive | 2.26 | 
18 | Cc1cc(C)cc(C(=O)Nc2cc3c4c(c2)CC(=O)N4CCC3)c1 |  | -11.8 | -15.8% [at 0.0737 µM] (inactive)
19 | COc1ccc(NC(=O)COc2cccc(-n3cnnn3)c2)cc1 | inactive | -3.85 | 
20 | Cc1cc(C)c2c(N)c(C(=O)c3ccc(Br)cc3)oc2n1 | inactive | -13.1 | 
21 | Cc1ccc(S(=O)(=O)Oc2ccc(/C=C3/C(=N)N4C(=NC3=O)SN=C4S(C)(=O)=O)cc2)cc1 | inactive | -5.51 | 
22 | O=[N+]([O-])c1ccc(N/N=C/c2sc(N3CCOCC3)nc2-c2ccccc2)c(S(=O)(=O)Nc2ccccc2Cl)c1 | 1.03 µM (active) |  | 

Row | Structure (SMILES) | Potency | cell number change [%] | lipid storage change, negative = inhibition
23 | COc1ccc(-c2csc3ncn(-c4cccc(C)c4)c(=O)c23)cc1OC | inactive | 14.7 | 
24 | COc1ccccc1N(CCC#N)C(=O)CSc1nc(-c2ccccc2)cn1N | inactive | -6.12 | 
25 | Cn1c(=O)c(Nc2ccc(O)cc2)c2c3c(cccc31)C(=O)c1ccccc1-2 | inactive | 4.29 | 
26 | O=C(NCc1ccc2[nH]c3c(c2c1)CCCC3)c1ccc(S(=O)(=O)N2CCCCC2)cc1 | inactive | -10.5 | 
27 | CC1(C)C2CCC(C2)C1(C)NC(=O)CNC1CCCCC1 (stereo unspecified) | inactive |  | 
28 | COC(=O)c1cccc(NC(=S)N2CCN(c3ccccc3F)CC2)c1 | inactive | 12.8 | 
29 | Cc1cccc(N2CCN(C(=O)C(Cc3ccccc3)NC(N)=O)CC2)c1C (stereo unspecified) | inactive | -3.7 | 
30 | Cc1ccc(NC(=O)C2CCN(S(C)(=O)=O)CC2)cc1C | 6.51 µM (active) |  | 
31 | Cc1ccc2cccc(Oc3nnnn3-c3ccccc3)c2n1 | inactive | 10.6 | 
32 | COCCNC(=O)C1(C)C=CC2(CCCCC2)N1C(=O)c1ccccc1 (stereo unspecified) | inactive | -12.7 | 
33 | N=c1n(CCN2CCCCC2)c2ccccc2n1CC(O)c1ccco1 (stereo unspecified) | inactive | 15.8 | 
34 | COc1ccc(-n2nnnc2SCC(=O)NNC(=O)c2ccc([N+](=O)[O-])cc2)cc1 | inactive | 9.64 | 
35 | Cc1cccc2cc3c(NC(=O)C(C)(C)C)nn(CC(C)C)c3nc12 | inactive | -9.6 | 
36 | CC1CC(Nc2ccccc2)=CC(=O)O1 (stereo unspecified) | inactive |  | 
37 | O=C(NCCS(=O)(=O)N1CCN(c2ccccc2)CC1)C1CC(=O)N(c2ccc(F)cc2)C1 (stereo unspecified) | inactive | -3.13 | 
38 | COc1cccc(C2/C(=C(/O)c3ccc4c(c3)OCO4)C(=O)C(=O)N2CCN2CCOCC2)c1 (stereo unspecified) | inactive | 25.8 | 
39 | CCCCn1c(=O)[nH]c(=O)c2c1nc(-c1cc(Br)c(OCC)c(OC)c1)n2C | inactive | 15 | 
40 | CCC(=O)N(CCC(c1ccccc1)c1ccco1)Cc1cccs1 (stereo unspecified) | inactive | 1.01 | 
41 | COc1cccc(-c2ccc(C#N)c(OC(=O)c3c(Cl)cccc3Cl)n2)c1 | inactive | -22.9 | 
42 | COc1ccccc1N(CC(=O)NCCc1ccccc1)C(=O)CCC(=O)Nc1nccs1 | 2.06 µM (active) | -5.22 | 
43 | CC(=O)OCCc1c(C)nc2nc[nH]n2c1=O | 29.1 µM (active) | -16.2 | 
44 | O=C(O)CCN=C1CCCc2ccccc2N1 | inactive | -7.32 | 

Row | Structure (SMILES) | Potency | cell number change [%] | lipid storage change, negative = inhibition
45 | O=S(=O)(Nc1ccc(Br)cc1)c1cccc(NC(=S)NCCN2CCOCC2)c1 | inactive | 13 | 
46 | COc1ccc(CC(=O)Nc2nc(-c3ccc(F)c(F)c3)cs2)cc1 | inactive | 17.2 | 
47 | CC(=O)N1CCN(c2ccc(NC(=O)c3ccc(N4CCCC4)c([N+](=O)[O-])c3)cc2Cl)CC1 | inactive |  | 
48 | COc1cc(CN(C(=S)NCC(=O)NC2CC2)C2CCCC2)cc(OC)c1OC | inactive | 4.91 | 
49 | O=C(CN1C(=O)NC2(CCCCC2)C1=O)Nc1cccc(S(=O)(=O)N2CCOCC2)c1 | inactive | -0.223 | 
50 | CCN(C(=O)CSc1nnc(Cc2ccccc2F)n1N)C1CCS(=O)(=O)C1 (stereo unspecified) | 8.2 µM (active) | -2.07 | 
51 | Cc1c(OC(C)C(=O)NCc2ccncc2)ccc2c3c(c(=O)oc12)CCC3 (stereo unspecified) | inactive | -1.18 | 
52 | Nc1nonc1-n1nnc(C(=O)N/N=C/c2cccc(Cl)c2Cl)c1CN1CCCC1 | inactive | 16.7 | 
53 | COc1ccc(C(=O)NC(=S)NNC(=O)c2ccco2)cc1 | inactive | -19.8 | 
54 | CN(C)CCNc1oc(-c2cccc(Cl)c2)nc1C#N | inactive |  | 
55 | COC(=O)C1CCN(C(=O)c2ccc(Cl)c(S(=O)(=O)NCc3cccnc3)c2)CC1 | inactive | 20.6 | 
56 | COc1ccc(N2CCN(C(=O)CSc3nnc(C)c(=O)[nH]3)CC2)cc1 | 29.1 µM (active) | 2.46 | 
57 | COc1ccc(CN2C(=O)c3cccnc3C2=O)cc1S(=O)(=O)NC(C)C | inactive |  | 
58 | COC(=O)c1ccc(COc2ccc(C=O)cc2)o1 | inactive | -4.2 | 
59 | COc1cccc(CNS(=O)(=O)c2ccc3c(c2)CC(C)N3C(=O)C2CC2)c1 (stereo unspecified) | 11.6 µM (active) | -26.9 | 
60 | O=C(NCCO)c1ccccc1O | inactive | 26.5 | 
61 | COc1cc(C(=O)NCC(=O)NC(C)CCc2ccccc2)cc(OC)c1OC (stereo unspecified) | inactive | -6.74 | 
62 | CCc1ncc(CN2CCCC(C(=O)Nc3cccc(-c4ccc(F)cc4)c3)C2)cn1 (stereo unspecified) | 20.6 µM (active) | -24.6 | 
63 | COc1cccc(-c2ccc3c(c2)S(=O)(=O)c2cccc(C(=O)O)c2C3=O)c1OC | 0.651 µM (active) |  | 
64 | O=C(O)CSCc1nc2ccccc2[nH]1 | inactive |  | 
65 | COc1ccc(NC(=O)CCC(=O)OC(C(=O)c2ccccc2)c2ccccc2)cc1 (stereo unspecified) | inactive | -23.4 | 
